# Source: PubChem BioAssay (NCI)
# “And” between values parts separate entries of the source, which are not always exact repeats. Identical values can stand only once. About 83,000 compounds went through this panel and 20% of them were active in at least one assay; those are over-represented in the sample as a whole.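 Method: cells in 96-well plates; compound added at one concentration; 48 h incubation; percent growth measured; values under 10 scored active.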 The source made the active and inactive calls.
# Test system: T-47D breast
# Experiment: NCI-60 one-dose screen, 48 h (100 = growth as untreated, 0 = no growth, -100 = all killed)
# Conditions: 10 µM unless noted
row,SMILES,growth
1,c1ccc(CSc2nnc(-c3ccc4nc(-c5ccccc5)[nH]c4c3)o2)cc1,15.4% (inactive)
2,O=C(CSc1nnc(-c2ccc(-c3nc4ccccc4[nH]3)cc2)o1)Nc1ccccc1,109% (inactive)
3,CCCCCCCCCCCCCCCCCC(=O)Nc1ccc(OC)cc1,108% (inactive)
4,Nc1nn2c(-c3cc4ccccc4oc3=O)ccnc2c1N=Nc1ccccc1,85.9% (inactive)
5,O=C1NC(=S)/C(=C/c2cn(-c3ccccc3)nc2-c2ccccc2)S1,0.334% (active)
6,CC(Nc1ncnc2ccc(-c3ccc4oc(N)nc4c3)cc12)c1ccccc1 (centres undefined),-74.3% (active)
7,O=C(N/N=C/c1ccsc1)c1[nH]c2ccc(Br)cc2c1-c1ccccc1,-21.6% (active)

# Test system: BT-549 breast
# Experiment: as above
# Conditions: 1 µM
row,SMILES,growth
1,CC/C(=C(\c1ccc(O)cc1)c1ccc(OCCN(C)C(=O)COCCNC(=O)Cc2ccc3c(c2)CN([C@@H]2CCC(=O)NC2=O)C3=O)cc1)c1ccccc1,-25.9% (active)
2,CC/C(=C(\c1ccc(O)cc1)c1ccc(OCCN(C)C(=O)CCOCCNC(=O)c2ccc3c(c2)CN([C@@H]2CCC(=O)NC2=O)C3=O)cc1)c1ccccc1,9.93% (active)
3,CC/C(=C(/c1ccc(O)cc1)c1ccc(OCCN(C)C(=O)CCOCCNC(=O)Cc2ccc3c(c2)CN([C@@H]2CCC(=O)NC2=O)C3=O)cc1)c1ccccc1,-12.9% (active)
4,CC/C(=C(/c1ccc(O)cc1)c1ccc(OCCN(C)C(=O)COCCOCCNC(=O)c2ccc3c(c2)CN([C@@H]2CCC(=O)NC2=O)C3=O)cc1)c1ccccc1,5.04% (active)
5,CC/C(=C(\c1ccc(O)cc1)c1ccc(OCCNC)cc1)c1ccccc1,91.4% (inactive)
6,CC/C(=C(/c1ccc(O)cc1)c1ccc(OCCN(C)C(=O)COCCOCCNC(=O)Cc2ccc3c(c2)CN([C@@H]2CCC(=O)NC2=O)C3=O)cc1)c1ccccc1,-20.3% (active)

# Same assay, conditions: 10 µM
row,SMILES,growth
1,CC/C(=C(\c1ccc(O)cc1)c1ccc(OCCN(C)C(=O)COCCNC(=O)Cc2ccc3c(c2)CN([C@@H]2CCC(=O)NC2=O)C3=O)cc1)c1ccccc1,-22.3% (active)
2,CC/C(=C(\c1ccc(O)cc1)c1ccc(OCCN(C)C(=O)CCOCCNC(=O)c2ccc3c(c2)CN([C@@H]2CCC(=O)NC2=O)C3=O)cc1)c1ccccc1,39.3% (inactive)
3,CC/C(=C(/c1ccc(O)cc1)c1ccc(OCCN(C)C(=O)CCOCCNC(=O)Cc2ccc3c(c2)CN([C@@H]2CCC(=O)NC2=O)C3=O)cc1)c1ccccc1,-25.9% (active)
4,CC/C(=C(/c1ccc(O)cc1)c1ccc(OCCN(C)C(=O)COCCOCCNC(=O)c2ccc3c(c2)CN([C@@H]2CCC(=O)NC2=O)C3=O)cc1)c1ccccc1,43.1% (inactive)
5,CC/C(=C(\c1ccc(O)cc1)c1ccc(OCCNC)cc1)c1ccccc1,74.4% (inactive)
6,CC/C(=C(/c1ccc(O)cc1)c1ccc(OCCN(C)C(=O)COCCOCCNC(=O)Cc2ccc3c(c2)CN([C@@H]2CCC(=O)NC2=O)C3=O)cc1)c1ccccc1,-26% (active)

# Same assay, conditions: 10 µM unless noted
row,SMILES,growth
1,N#CC1=C(c2cccs2)Nc2c(c(-c3ccccc3)nn2-c2ccccc2)C12C(=O)Nc1ccccc12 (centres undefined),-41.8% (active)
2,O=C1CC(c2ccc(I)cc2)OC2C=Cc3ccccc3C12 (centres undefined),108% (inactive)
3,COc1ccc([C@H]2C(C(=O)c3ccc(Cl)cc3)C3(N[C@@H]2c2ccccc2)C(=O)Nc2ccccc23)cc1 (some centres undefined),84.3% (inactive)
4,COc1ccc2c(c1)N=c1c-2cc2c(O)[nH]c(=S)n2c1=O,32.4% (inactive)
5,CS(=O)(=O)Nc1cc(-c2ccc3ncnc(N4CCc5cc(F)c(Cl)cc54)c3c2)cnc1Cl,-25.2% (active)
6,CC1=C(C(=O)OC(C)C)C(c2ccc(O)cc2)NC(=O)N1 (centres undefined),96.1% (inactive)
7,COc1cccc(/C=C/c2nc3ccccc3c(=O)n2CC(=O)Nc2ccccc2)c1,43.9% (inactive)
8,COC(=O)c1c(C(=O)OC)c2ccc3c4ccccc4ccc3n2c1C(=O)OC,113% (inactive)
9,CCCCCCCCc1cccc(CC(=O)Nc2ccc(C)cc2C(=O)O)c1,73.6% [25 µM] (inactive)
10,O=C(c1cc2cc(OCCCN3CCC3)ccc2[nH]1)N1C[C@@H](CCl)c2c1cc(OCc1ccccc1)c1ccccc21,-48% (active)
11,CC(C)(C)OC(=O)N1CCC2(CC1)Oc1ccccc1[C@H]1CC(c3ccc(Br)cc3)=NN12,78.5% (inactive)
12,COc1ccc(NC2=C(I)C(=O)C(C)=C(C)C2=O)cc1,81.4% (inactive)
13,CC[C@]12C=CCN3CC[C@@]4(c5ccc(OC)cc5N(C)[C@H]4[C@@](O)(C(=O)OC)[C@@H]1OC(=O)CCCC[P+](c1ccc(F)cc1)(c1ccc(F)cc1)c1ccc(F)cc1)[C@@H]32,-23.5% (active)
14,FC(F)(F)c1cc2c(Cl)ncnc2n1CCN1CCCCC1,-3.05% (active)
15,O=C(CSc1nnc(-c2ccc(-c3nc4ccc(Cl)cc4[nH]3)cc2)o1)Nc1ccccc1,80% (inactive)
16,Cc1cccc(NCC(=O)N2CCN(c3ncnc4c3cnn4-c3ccccc3)CC2)c1,76.9% (inactive)
17,CS(=O)(=O)c1ccc(-n2nc(C(=O)NCc3ccccc3)cc2-c2ccc(Cl)cc2)cc1,143% (inactive)
18,CS(=O)(=O)Nc1cccc(-n2c(COc3ccc(OC(F)(F)F)cc3)nc3ccccc32)c1,98% (inactive) and 96.5% (inactive)
19,O=C(CSc1nc2sc3c(c2c(=O)n1-c1ccc(Cl)cc1)CCCC3)NNC(=O)c1ccc(Br)cc1,74.5% (inactive)
20,O=C(c1ccc(Cl)cc1)C1[C@H](c2ccccc2Cl)[C@@H](c2ccccc2)NC12C(=O)Nc1ccccc12 (some centres undefined),-77.4% (active)
21,O=C1NC(=NC23CC4CC(CC(C4)C2)C3)N/C1=C\c1ccc2ncccc2c1,16.2% (inactive)
22,N#CC1=C(c2ccco2)Nc2c(c(-c3ccccc3)nn2-c2ccccc2)C12C(=O)Nc1ccc(Cl)cc12 (centres undefined),15.4% (inactive)
23,O=C(c1ccc(O)cc1)C1[C@H](c2ccccc2Br)[C@@H](c2ccccc2)NC12C(=O)Nc1ccccc12 (some centres undefined),51.9% (inactive)
24,c1ccc(CSc2nnc(-c3ccc4nc(-c5ccccc5)[nH]c4c3)o2)cc1,35.4% (inactive)
25,O=C(CSc1nnc(-c2ccc(-c3nc4ccccc4[nH]3)cc2)o1)Nc1ccccc1,98.7% (inactive)
26,CCCCCCCCCCCCCCCCCC(=O)Nc1ccc(OC)cc1,108% (inactive)
27,Nc1nn2c(-c3cc4ccccc4oc3=O)ccnc2c1N=Nc1ccccc1,29.5% (inactive)
28,O=C1NC(=S)/C(=C/c2cn(-c3ccccc3)nc2-c2ccccc2)S1,-9.85% (active)
29,CC(Nc1ncnc2ccc(-c3ccc4oc(N)nc4c3)cc12)c1ccccc1 (centres undefined),-21.6% (active)
30,O=C(N/N=C/c1ccsc1)c1[nH]c2ccc(Br)cc2c1-c1ccccc1,-86% (active)
